# From ChEMBL document CHEMBL4513216, “Probing the Open Global Health Chemical Diversity Library for Multistage-Active Starting Points for Next-Generation Antimalarials” (ACS Infect Dis, 2020)
# The campaign covered roughly 65,000 compounds. About 2,100 (3.2%) showed an effect of 50% or more. The median lay at about -52%. This is one part of a sample in which strong results are shown more often than they occur.
# Test system: Plasmodium falciparum
# Assay: Screen against P. falciparum Asexual Blood Stage (ABS), at 5uM
# Assay type: functional, Dd2
# Details: tested at 5 uM
row,Structure (SMILES),INHIBITION [%]
1,CC(=O)N(Cc1ncc(C)o1)C1CCN(Cc2nccn2C)C1 (stereo unspecified),-133
2,CC1CCCN(CCNC(=O)c2ccn(-c3ccccc3)n2)C1 (stereo unspecified),50.8
3,Cn1ccc(C(=O)NC2CCC23CCN(Cc2nccs2)CC3)c1 (stereo unspecified),-44.3
4,COCc1nc(C(=O)N2CCCC(n3ccnc3)C2)cs1 (stereo unspecified),-141
5,Cc1cccc(C(C(=O)NCCn2cccc2)N(C)C)c1 (stereo unspecified),42.5
6,O=C(C(CNCc1ccsc1)c1ccccc1)N1CCOCC1 (stereo unspecified),63.6
7,CCNc1nc2c(s1)C(=O)CN(C(=O)NCc1ccccc1)C2,-146
8,CCOCCN1CCC(C(=O)c2cc(F)ccc2F)CC1,5.36
9,CCS(=O)(=O)CC(=O)NCC1(c2c(F)cccc2F)CCCC1,-90.7
10,CC(=O)c1cc(CN2CCCCC2c2nc3cc(F)ccc3[nH]2)cs1 (stereo unspecified),12.3
11,Cc1cccc(CN2C(=O)CCC23CCN(Cc2ccoc2)CC3)n1,-81
12,CC1CCCN(Cc2c(C3CC3)n(CC(=O)N(C)C)c3ncccc23)C1 (stereo unspecified),-59.9
13,Cc1cc(CN(C)Cc2csc(-c3cccs3)n2)n[nH]1,-130
14,Nc1nnnn1NCc1ccccc1C(F)(F)F,-13.1
15,Cc1cc(F)ccc1CN1CCCC2(C1)OCCO2,-67.8
16,O=C(c1ccncc1F)N1Cc2nc(COCC3CC3)oc2C1,-37.7
17,Cc1ccc2c(c1)C(NCc1ncnn1C)CC2 (stereo unspecified),-64.9
18,Clc1cccc(N2CCC(NCc3ncc[nH]3)C2)c1 (stereo unspecified),66.6
19,O=C(NC1CCN(CC2CCCC2)C1)N1CCC(OCC2CC2)CC1 (stereo unspecified),64.5
20,O=C(CCC(F)(F)F)N1CCCC2(CCC(=O)N(CC3CC3)C2)C1 (stereo unspecified),-7.69
21,Cc1cc2ccccc2n1CCC(=O)N1CCC2(CC1)CNC(=O)C2,-33.5
22,CN(C)c1ncc(I)c(C2CCCCN2C)n1 (stereo unspecified),57.8

row,Structure (SMILES),INHIBITION [%]
1,NCCn1nc(C2CCN(C(=O)CC3CCCCC3)C2)c2nccnc21 (stereo unspecified),-16.3
2,Cn1ccnc1-c1nccn1-c1cccc(CN2CCCC2)c1,-2.05
3,CCC(O)(CNCc1ccncc1)c1ccc(Br)cc1 (stereo unspecified),8.37
4,Cc1cc(NCc2cc3n(n2)CCCN(C(=O)C2CCC2)C3)nc(N)n1,-79.3
5,Cc1nc2ccccc2nc1CN1CCCC(Cn2cncn2)C1 (stereo unspecified),-96.3
6,CNC(=O)C1CCN(C(=O)CCn2cccn2)CC1,-104
7,Cc1nc(-c2ccc(F)cc2)cc(C2CCNCC2)n1,-33.4
8,CN1CCN(C(=O)c2occc2CN2C(=O)Cc3ccccc32)CC1,54.3
9,COc1ccc2c(c1)C(=O)NC1(CC2)CCN(Cc2ccccc2)C1 (stereo unspecified),64.7
10,OC1(CN2CCCC2)COCCN(c2cc(C(F)(F)F)ccn2)C1 (stereo unspecified),-53.6
11,Cc1cc(NCC2CC(=O)Nc3ccccc32)nc(C)n1 (stereo unspecified),-151
12,CCN(CC)c1ccc2ccc(C(=O)NC3CC3)cn12,-34.9
13,Cc1cccc(CN2CCc3nnc(Cn4cccc4)n3CC2)n1,57.5
14,Cc1cc(CN2CCN(C(=O)NC(C)c3cccnc3)CC2)no1 (stereo unspecified),49.7
15,CN1CCCC1CCn1ccnc1-c1ccc2ccccc2n1 (stereo unspecified),56.5
16,CCCc1ccc(S(=O)(=O)Nc2ccc(=O)n(C)c2)cc1,-53.7
17,CNS(=O)(=O)c1cccc(C(C)NCc2cccc(OC)c2)c1 (stereo unspecified),3.75
18,Cc1noc(C)c1CNC1CCN(c2ccccc2OC(F)F)C1 (stereo unspecified),63.7
19,COCCc1noc(CN2CCc3nn(C(C)C)c(=O)cc3C2)n1,-60.6
20,CC(C1CCN(Cc2ccc(OC(F)F)cc2)CC1)N1CCOCC1 (stereo unspecified),-26.3
21,CN(C)c1nc(O)cc(C2CCN(C(=O)Cc3ccccn3)C2)n1 (stereo unspecified),-107
22,Fc1cccc(OC2CCN(Cc3ncc[nH]3)CC2)c1,36.9

row,Structure (SMILES),INHIBITION [%]
1,CCCC1(CNCc2ncc[nH]2)CCC1,26.4
2,Cn1ncc2c(NC3CCC(N)CC3)nc(C(C)(C)C)nc21 (stereo unspecified),65.3
3,COCCNc1nc2c(c(NCC3CCOC3)n1)CCNCC2 (stereo unspecified),-47.9
4,CO[C@H]1CN(C(=O)OC(C)(C)C)CC1NCc1ccoc1 (stereo partly specified),-73.1
5,O=C(NCC(c1cccs1)N1CCOCC1)c1ccc(F)cc1Cl (stereo unspecified),-46.5
6,NC(=O)C1(c2cnccn2)CCCN1Cc1ccncc1 (stereo unspecified),-58.5
7,CCOc1ccc(CNC(=O)N(C)CC(C)(C)O)cc1C,-65.1
8,O=C(c1ccco1)N1CCCC(c2cc(C(F)(F)F)n3ncnc3n2)C1 (stereo unspecified),4.5
9,CS(=O)(=O)N1CC2(CCCN2Cc2ccc(Cl)cc2)Cc2ccccc21 (stereo unspecified),-33
10,Cc1cc(C[C@@H]2CCC[C@H]2NCc2ccccc2F)on1,-4.92
11,Cc1cnn(CCNCc2csc(-c3cccs3)n2)c1,-51.7
12,COCc1noc(CNc2nc(C3CCCC3)nc3c2CCNCC3)n1,27.3
13,O=C1N[C@@H]2CCN(C(=O)C3CC3)[C@@H]2C(=O)N1c1ccc(F)cc1,-99.9
14,CC(=O)Nc1ccc(CN2CCCC(c3cc4ncccc4[nH]3)C2)cc1 (stereo unspecified),42.3
15,CCc1cc(N2C[C@H](C3CC3)[C@@H](N)C2)nc(N2CCOCC2)n1,-73.7
16,C[C@@H](O)CNC(=O)c1nc(CC(=O)Nc2ccccc2)no1,-40.2
17,COc1ccccc1N1CCC(CNCc2cccc(O)c2)C1 (stereo unspecified),56.8
18,N#Cc1ccsc1NC(=O)CN1CCOC(Cn2cccn2)C1 (stereo unspecified),-49.6
19,Cc1nnc(CN2C[C@@H]3CC[C@H]2CN(C2Cc4ccccc4C2)C3)o1,38.4
20,Cc1cc(CN2CCCC2Cn2cncn2)no1 (stereo unspecified),-174
21,COCCn1cncc1CN1CCCC(C(=O)Cc2ccccc2)C1 (stereo unspecified),-43.6
22,CC(C)C(=O)N1CCC([C@@H]2C[C@H](C(F)F)n3ncnc3N2)CC1,12.2

row,Structure (SMILES),INHIBITION [%]
1,COc1ccc(F)c(CN2CCCC(O)(CNCc3ccon3)C2=O)c1 (stereo unspecified),-19
2,CCc1ccc(S(=O)(=O)N2CCN(CCn3ccnc3)CC2)cc1,-45.4
3,Cc1nn(-c2ccccc2)c(C)c1-c1ccnc(N2CCC(O)CC2)n1,-309
4,CN(Cc1ccco1)C[C@@H]1OC[C@H]2CN(Cc3nccs3)CC[C@H]21,-48.2
5,Cc1ccsc1CN(CCN(C)C)C(=O)c1ccc(C#N)nc1,46.5
6,Cc1cnn(CC2CCCN2Cc2nc3ccccc3nc2C)c1 (stereo unspecified),-88.9
7,Clc1ccc(CN(CCN2CCOCC2)Cc2cccnc2)cc1Cl,53.8
8,Cc1ccc(S(=O)(=O)N2CCN(C)c3ccncc32)cc1F,61.6
9,O=C([C@H]1CCCO1)N1CCOC2(CCCN(c3ncccc3F)C2)C1 (stereo partly specified),-9.29
10,O=c1[nH]ccc2cc(-c3cc(O)cc(CCC4CCCCN4)c3)ccc12 (stereo unspecified),-57.5
11,Cc1nc2ccccc2nc1CN1CCCCC1Cn1cccn1 (stereo unspecified),-78.3
12,Cc1ccc(-c2c(C(=O)NC3CCN(C)CC3)csc2C)cc1,61.9
13,Cc1cnc(C(=O)N2Cc3cc(Cl)ccc3OC3(CCOCC3)C2)cn1,-30.5
14,COc1ccccc1CN1CC[C@H]2[C@@H](C1)[C@H](c1ccsc1)CN2C(C)=O,29.5
15,O=C1NCc2ccccc2CC12CCCN(Cc1ccsc1)C2 (stereo unspecified),64.3
16,CCn1cc(CN2CCCC(c3[nH]ncc3-c3ccc(C)cc3)C2)cn1 (stereo unspecified),60.9
17,OC1(CNCc2ccc(F)c(C(F)(F)F)c2)CCSCC1,56.4
18,CN1CC2(CCN(c3nc(N)nc4c3CCNC4)CC2)OC1=O,-71.4
19,c1csc(CN2CCOCC3(CCN(C4CCOCC4)C3)C2)c1 (stereo unspecified),50.4
20,CCc1ccccc1Nc1noc2c1CN(C(=O)C1CCCO1)CC2 (stereo unspecified),68.6
21,O=C(c1cccc(Cl)c1)N1CCCn2c(CN3CCCCC3)nnc2C1,10.2
22,CC(C)(O)CN1CCN(C(=O)c2cnn(-c3ccccc3F)c2)CC1,-73.1

row,Structure (SMILES),INHIBITION [%]
1,O=C(O)c1cc(-c2ccoc2)cc(S(=O)(=O)NC2CC2)c1,-132
2,Cc1c(NC(=O)c2ncn[nH]2)cccc1C(=O)NC(C)(C)C,-21
3,COCC(c1cccc(C(F)(F)F)c1)N(C)C(=O)c1ccncc1 (stereo unspecified),-196
4,CS(=O)(=O)NC[C@]12COC[C@H]1CN(CC1CCC1)C2,-40
5,CC(=O)c1cc(CN2C[C@@H](NS(=O)(=O)N(C)C)[C@H](C(C)C)C2)cs1,32.8
6,CCc1nc(C2CCCN2Cc2nc3ccccc3o2)no1 (stereo unspecified),-23.2
7,CC(C)Oc1ccc(C(=O)N2CCCCC2Cn2cccn2)cn1 (stereo unspecified),64.8
8,Cn1cc(-c2cnc3n2CCC32CCN(S(=O)(=O)C3CC3)CC2)cn1,-61.5
9,CN(CCc1ccncc1)CCc1nccs1,-102
10,Cc1oc(C)c(C(=O)NCc2ccccc2CN(C)C)c1C,57.3
11,COc1cccc(-c2noc(C3CCN(Cc4ccc(C)cc4)C3)n2)c1 (stereo unspecified),-97.2
12,O=C(c1ccco1)N1CCC2(CCCN(c3ncccn3)C2)C1 (stereo unspecified),-59
13,COc1c(CNC2CCc3cc(F)ccc32)c(C)nn1C (stereo unspecified),28.1
14,CCC(=O)N1CCCC1c1ccsc1 (stereo unspecified),-72.1
15,CC(=O)NC1CCCN(Cc2csc(-c3ncccn3)n2)C1 (stereo unspecified),-89.8
16,O=C(NCCO)C1(Cc2ccccc2-c2cccnc2)CCOCC1,-31.7
17,CCc1[nH]c2c(CNC(=O)C3CCN(C)C3)cc(C)cc2c1C (stereo unspecified),-5.66
18,CC(C)C(=O)N1CCCC2(CCCN2CC2CCCC2)C1 (stereo unspecified),62
